p97 inhibitor: blocks human p97 ATPase activity; P55072; recombinant p97 ATPase, Kinase-Glo ATP luminescence, 3 h; inhibition, % at 8 µM; hit rate 0.42% among 220,000; AID 1481; in the data active = inhibition above about 15%;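 also: 0% = DMSO vehicle and 100% = wells lacking enzyme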
HSV augment: increases HSV replication in cells | HSV replication augmentation in cells, fold increase | maximum fold increase | hit rate 0.005% among 220,000 | AID 1956; in the data active = maximum fold increase above about 1.5; inconclusive = no clear call, values can overlap the other calls; tested in PC3 cells
DTT redox prof: compounds producing H2O2 with reducing agent – biochemical, NIH compound library profiling, artefact control for MLSCN library redox annotation, primary screen; DTT-dependent redox cycling H2O2, phenol red/HRP absorbance; 100% = 100 µM peroxide control, 0% = buffer; activation, % at 10 µM; hit rate 0.03% among 200,000;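 active = activation of at least 50% relative to the plate's high and low controls in the primary single-dose screen; inactive = activation below 50%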;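 also: compound incubated with DTT at 0.8 mM final as the reducing agent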
Wee1 stabilizer: inhibitors of human Wee1 degradation; P30291; HeLa Luc-Wee1K328M stability, luciferase luminescence; 100% = proteasome inhibitor MG132 effect; reporter increase, % at 5 µM; hit rate 1.2% among 220,000;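 active = activation above the mean of all tested compounds plus 3 SD, set per screening run, cut at about 8.8% in these data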;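 also: cells exposed to compound for 20 h before luminescence read; 0% = DMSO alone and 100% = MG132 at 30 µM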
Target sequence (P30291 whole entry K328M): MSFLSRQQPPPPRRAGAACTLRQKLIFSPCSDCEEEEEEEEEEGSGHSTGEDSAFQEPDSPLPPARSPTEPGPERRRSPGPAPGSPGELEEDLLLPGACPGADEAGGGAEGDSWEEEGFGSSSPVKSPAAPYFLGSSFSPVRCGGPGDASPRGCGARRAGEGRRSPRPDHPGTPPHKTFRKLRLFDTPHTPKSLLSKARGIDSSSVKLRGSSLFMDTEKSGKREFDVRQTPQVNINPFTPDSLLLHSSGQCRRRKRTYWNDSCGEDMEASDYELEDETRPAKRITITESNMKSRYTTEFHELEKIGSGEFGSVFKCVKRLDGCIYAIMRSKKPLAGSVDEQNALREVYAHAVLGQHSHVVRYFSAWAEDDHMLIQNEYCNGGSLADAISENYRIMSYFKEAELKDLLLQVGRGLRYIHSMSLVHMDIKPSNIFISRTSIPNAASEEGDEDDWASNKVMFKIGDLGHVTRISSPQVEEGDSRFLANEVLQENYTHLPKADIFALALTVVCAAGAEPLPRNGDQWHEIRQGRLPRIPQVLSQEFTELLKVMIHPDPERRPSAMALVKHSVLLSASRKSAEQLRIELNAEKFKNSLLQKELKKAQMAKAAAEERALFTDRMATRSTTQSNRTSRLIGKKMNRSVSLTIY
Hsp70 activator: Hsp70 transcriptional activation, primary screen. HeLa Hsp70 promoter luciferase reporter, luminescence; scaled: vehicle 0, proteasome-inhibitor control 100%. hit rate 0.04% among 200,000. activation, % at 10 µM. AID 1203;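 active = activation above the mean across all tested compounds plus 3 SD, cutoff set per campaign, cut at about 5.5% in these data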;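 also: 100% = MG132 at 30 µM as the positive control and 0% = DMSO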
Redox H2O2 DR: redox cycling H2O2 generation, confirmed. shares compounds with DTT redox prof. DTT-dependent redox cycling H2O2, phenol red-HRP absorbance. EC50, µM. hit rate 40% among 60. AID 1234;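 active = EC50 under a set limit for hydrogen peroxide production with the reducing agent DTT present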
* = called active by the depositor; i = inactive; ? = inconclusive; . = not tested or not shown. The list is not random: actives were taken first. Their share in the collection is about 1.6%.

SMILES	p97 inhibitor	HSV augment	DTT redox prof	Wee1 stabilizer	Hsp70 activator	others
CC(=O)c1ccc(N2CCN(C(=O)/C=C/c3ccc(S(=O)(=O)NCc4ccco4)cc3)CC2)cc1	-1.8	i	-1.1	10.0*	-0.4
COc1ccc(N2C(=O)C(=O)/C(=C(/O)c3ccc(C)cc3)C2c2cccnc2)cc1 (configuration not stated)	2.2	i	0.0	10.0*	-0.1
CC(C)OC(=O)c1cc(C(=O)c2cc(Br)ccc2O)coc1=N	1.6	i	-0.1	-3.5	0.2
O=C(Nc1ccc(Cl)cc1)C(c1ccccc1)N1CCOCC1 (configuration not stated)	2.5	i	-0.2	0.2	0.2
CCSc1nc2c(c(=O)[nH]1)C(C(C)C)C(C#N)=C(N)O2 (configuration not stated)	3.3	i	-1.9	9.1*	0.0
O=C(O)c1ccccc1NN=C1CCCCC1	2.3	i	0.4	9.8*	0.4
Cc1csc(SCC(=O)Nc2cccc(S(=O)(=O)N3CCCC3)c2)n1	3.1	i	0.3	-1.7	-0.4
CCOC(=O)CC1NC(=O)c2ccccc21 (configuration not stated)	-2.8	i	0.5	-0.3	-0.3
COc1ccc(-c2ccnc(SCC(=O)c3ccc(Br)cc3)n2)cc1	-3.1	i	0.8	-2.0	-0.1
O=C(O)c1cccc(N/N=C/c2ccc(-c3ccccc3)cc2)c1	4.0	i	-0.6	0.8	0.0
O=C(O)c1ccc(-c2nc(-c3ccc(Cl)c(Cl)c3)cs2)cc1	-0.6	i	-0.3	-2.9	0.0
S=C1NC2=C(CCC/C2=C\c2ccccc2)C(c2ccccc2)N1 (configuration not stated)	7.2	i	-0.3	2.6	-0.4
NC(=O)C1CCN(C2=C(Cl)C(=O)c3ccccc3C2=O)CC1	3.4	i	355.9*	-0.1	0.1	Redox H2O2 DR=>50
CCOc1ccc(C(=O)Nc2nc3ccccc3[nH]2)cc1OCC	-1.9	i	-0.3	9.3*	-0.2
O=C(CN1CCCCCC1)Nc1ccc(S(=O)(=O)N2CCOCC2)cc1	6.2	i	0.1	9.6*	-0.5
CC1CN(S(=O)(=O)c2ccc(NC(=O)c3cc(-c4ccccc4O)n[nH]3)cc2)CC(C)O1 (configuration not stated)	0.9	i	0.5	-4.2	0.0
Cc1ccc(NC(=O)N2C(=O)C3(OCCO3)c3ccccc32)cc1	3.9	i	-0.6	20.9*	1.2
O=C(CCN1C(=O)c2ccccc2C1=O)N(CCO)Cc1ccccc1	7.5	.	2.1	-1.6	0.0
Cc1ccc(C)c(S(=O)(=O)Nc2cc(SCC(=O)O)c(O)c3ccccc23)c1	5.8	i	101.2*	7.1	-0.3	Redox H2O2 DR=>50
O=C(Cc1ccccc1)Nc1ccc(N2CCOCC2)cc1	2.4	i	-0.4	0.3	-0.4
O=C1C=C(Nc2ccc(Cl)cc2Cl)CC(c2ccco2)C1 (configuration not stated)	1.2	i	0.9	9.7*	0.1
CCOC(=O)c1cc(CC)sc1/N=C/c1c(O)ccc2ccccc12	0.1	i	0.0	9.2*	-0.4
Cc1nnc(SCCn2c(N3CCC(Cc4ccccc4)CC3)nc3c2c(=O)[nH]c(=O)n3C)s1	1.2	i	.	-1.6	.
C=CCn1c(Cc2ccc(OC)cc2)nnc1SCC(=O)NCCc1ccccc1	0.9	i	109.4*	-0.2	0.0	Redox H2O2 DR=>50
Cc1ccnc(N(C(=O)Nc2ccccc2)C2=NCC(C)(C)S2)c1	3.9	i	.	9.7*	.
SMILES	p97 inhibitor	HSV augment	DTT redox prof	Wee1 stabilizer	Hsp70 activator	others
O=C(N/N=C/c1ccccn1)c1ccco1	1.1	i	-7.5	-1.1	-0.3
O=C(/C=C/c1ccccc1Cl)c1ccc(O)cc1	6.3	i	.	0.9	.
O=C(C1CCCN(S(=O)(=O)c2cccc3nsnc23)C1)N1CCN(c2ccccn2)CC1 (configuration not stated)	-0.8	i	-0.1	-4.2	0.1
O=C(/C=C/c1c(F)cccc1Cl)c1ccc(O)cc1	12.4	i	.	10.6*	.
O=C(COC(=O)c1ccc([N+](=O)[O-])s1)Nc1ncc(C(F)(F)F)cc1Cl	3.0	i	86.0*	0.6	0.0	Redox H2O2 DR=>50
Cc1sc2ncnc(SCC(=O)N3CCC(c4noc5ccc(F)cc45)CC3)c2c1C	4.4	.	0.5	4.7	-0.4
O=C1C=C(N(CCO)Cc2ccccc2)c2ccccc2C1=O	10.3	i	129.0*	1.4	0.0	Redox H2O2 DR=3.11*
COc1ccc(-n2[nH]c(C)cc2=O)cc1	27.6*	i	2.2	1.1	-0.3
COc1cccc(OC(=O)CSc2nnc(-c3ccccc3Br)o2)c1	-2.0	i	3.1	-3.3	-0.1
Oc1ccccc1N=Cc1c(O)ccc2ccccc12	7.5	i	.	1.5	.
COCC(=O)OCC(=O)Nc1cc(C)c(C)cc1[N+](=O)[O-]	0.8	i	0.1	17.4*	0.1
CC(=O)c1ccc(N2CCN(C(=O)/C=C/c3ccc(S(=O)(=O)N4CCOCC4)cc3)CC2)cc1	-1.4	i	-0.1	3.8	0.9
CCOC(=O)c1c2c(n(C)c1COC)C(=O)C(=O)c1ccc(Br)cc1-2	5.3	i	343.3*	1.2	-0.1	Redox H2O2 DR=>50
COc1ccc(OC)c(NS(=O)(=O)c2ccc(Cl)s2)c1	2.7	i	1.9	-0.3	0.3
O=C(C1CCN(S(=O)(=O)N2CCC3(CC2)OCCO3)CC1)N1CCC(Cc2ccccc2)CC1	-2.2	i	0.7	-3.0	-0.5
COCCCNC(=O)c1cc2cc(Br)ccc2oc1=O	0.9	i	-1.3	-3.4	-0.5
Cc1nc2cc(Cl)c(Cl)cc2n1CCCO	5.1	i	.	10.1*	.
CCOCCCNC(=O)/C(C#N)=C/c1cc(C)c(O)c(C)c1	2.4	i	-0.5	8.9*	-0.2
COc1ccccc1C(=O)N/C(=C/c1ccccc1)C(=O)Nc1ccc(C(=O)O)cc1	4.5	i	2.4	10.3*	-0.4
COc1ccc(Br)cc1CNC(=O)CCN1C(=O)COc2ccccc21	-3.6	i	0.6	10.6*	-0.2
Nc1cc2nsnc2cc1Br	43.3*	i	361.7*	-1.7	-0.1	Redox H2O2 DR=>50
O=C1C(Nc2ccccc2)=C/C(=N/S(=O)(=O)c2cccs2)c2ccccc21	6.2	i	102.3*	0.7	-0.3	Redox H2O2 DR=>50
Cc1c(O)ccc(-c2n[nH]c(C(=O)O)c2-c2nc3ccccc3s2)c1O	7.5	i	.	10.0*	.
COc1cccc(NC(=O)C(OC(=O)c2ccc([N+](=O)[O-])o2)c2ccccc2)c1 (configuration not stated)	1.6	i	91.5*	-3.3	-0.2	Redox H2O2 DR=>50
O=C(O)c1c[nH]ccc1=O	5.5	i	-0.9	5.9	-0.3
Cc1ccc(S(=O)(=O)/N=C2/C=C(Sc3ncn[nH]3)C(=O)c3ccccc32)c(C)c1	7.5	i	83.3*	-2.7	-0.1	Redox H2O2 DR=12.5*
Brc1ccccc1C1CC(c2ccccc2)=Nc2ccccc2N1 (configuration not stated)	1.9	i	1.7	1.3	-0.1
